Bioassay records deposited in PubChem BioAssay by The Scripps Research Institute Molecular Screening Center.
MOR-DOR ag-1 – agonists of human mu-delta opioid receptor heterodimerization; cells, OPRM1-OPRD1 heterodimerization, luminescence; activation, % at 9.3 µM; 340,000 compounds, 0.3% hits;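 also: 0% = vehicle-treated cells and 100% = reference agonist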
Target sequence (P35372 whole entry, looked up): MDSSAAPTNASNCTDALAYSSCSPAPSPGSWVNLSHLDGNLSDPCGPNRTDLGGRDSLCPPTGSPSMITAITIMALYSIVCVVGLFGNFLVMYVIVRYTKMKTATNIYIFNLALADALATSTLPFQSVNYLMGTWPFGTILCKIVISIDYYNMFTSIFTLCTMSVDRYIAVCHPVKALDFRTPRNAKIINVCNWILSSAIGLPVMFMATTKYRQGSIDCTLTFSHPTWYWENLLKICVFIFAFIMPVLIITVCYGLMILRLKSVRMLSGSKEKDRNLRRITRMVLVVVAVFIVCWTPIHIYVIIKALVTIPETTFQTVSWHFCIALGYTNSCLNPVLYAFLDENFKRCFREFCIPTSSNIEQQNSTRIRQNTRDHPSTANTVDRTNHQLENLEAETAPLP
Target sequence (P41143 whole entry, looked up): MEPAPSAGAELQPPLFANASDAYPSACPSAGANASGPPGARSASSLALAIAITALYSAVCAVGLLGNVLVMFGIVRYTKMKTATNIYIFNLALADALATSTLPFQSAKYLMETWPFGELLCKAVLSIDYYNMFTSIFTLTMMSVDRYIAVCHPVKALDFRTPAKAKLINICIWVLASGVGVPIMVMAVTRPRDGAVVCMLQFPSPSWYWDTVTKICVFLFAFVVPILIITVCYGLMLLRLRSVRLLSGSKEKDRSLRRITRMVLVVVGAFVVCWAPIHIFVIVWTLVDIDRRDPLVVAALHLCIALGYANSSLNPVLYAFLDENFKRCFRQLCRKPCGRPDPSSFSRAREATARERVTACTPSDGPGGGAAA
MOR-DOR inv ag – mu-delta opioid heterodimer inverse agonism. P35372+P41143. cell-based MOR-DOR heterodimer luminescence. inhibition, % at 9.3 µM. 340,000 compounds, 0.21% hits. AID 504357; in the data active = inhibition above about 22%, passing the limit was not always enough;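 also: 0% = cells with DMSO and 100% = wells without cells with DMSO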
HTR5A inv ctr – HTR5A inverse agonism, opioid heterodimer counter-screen; inhibition, % at 9.3 µM; P47898; AID 504634; 340,000 compounds, 0.083% hits; HTR5A cell line, luminescence; in the data active = inhibition mostly above about 23%, no sharp cut-off; inactive = mostly below about 18%;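 also: 0% = cells with DMSO and 100% = no-cell wells with DMSO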
HTR5A ag – counter-screen for OPRM1-OPRD1 agonists: human HTR5A agonism | HTR5A agonist assay, luminescence, cell-based | 340,000 compounds, 0.61% hits | activation, % at 9.3 µM | AID 504692; in the data active = activation mostly above about 9.5%, no sharp cut-off; inactive = mostly below about 7.6%;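 also: 0% = cells with vehicle only and 100% = reference agonist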
MOR-DOR ag-2 – opioid heterodimer agonism, HTR5A counter-screen | shares compounds with HTR5A ag | U2OS counter-screen cells, complementation luminescence, 3 h | activation, % at 9.3 µM | 800 compounds, 13% hits | AID 504913
HTR5A ag confirm – confirmation of human HTR5A agonists | shares compounds with HTR5A ag | HTR5A agonist cell assay, luminescence | activation, % at 9.3 µM | 800 compounds, 17% hits | AID 504915; in the data active = activation above about 17%;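 also: 0% = cells with vehicle only and 100% = full reference agonist response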
* = called active by the depositor; · = no result given. An excerpt weighted towards active compounds, which were near 1.1% of everything screened. Rule as the data show it, unless noted: active = activation above about 18%; inactive = the rest.

SMILES | MOR-DOR ag-1 | MOR-DOR inv ag | HTR5A inv ctr | HTR5A ag | MOR-DOR ag-2 | HTR5A ag confirm
O=Nc1nc2ncccn2c1-c1ccccc1 | -2 | 7 | 8 | -2 | · | ·
CCc1ccc(C2NC(=S)NC3=C2C(=O)N(c2ccccc2OC)C(c2ccc(CC)cc2)N3)cc1 (stereo not drawn) | 4 | -28 | -17 | 22* | 8 | 0
Clc1ccc(C(c2nnnn2C2CCCC2)N2CCN(Cc3ccncc3)CC2)cc1 (stereo not drawn) | -1 | 4 | -9 | 1 | · | ·
COc1ccc(/C=C(/C(=O)c2cccs2)N2C=CC=CC2=C(C#N)C#N)cc1 | -1 | 6 | 7 | -6 | · | ·
CC(=O)Nc1ccc(S(=O)(=O)NCCc2c[nH]c3ccc(C)cc23)cc1 | 0 | 1 | -100 | 27* | 60* | 2
C/C=C/C=[N+](\[O-])C(C)/C(=N/O)c1ccc(F)cc1 (stereo not drawn) | -2 | 8 | -40 | 17* | 1 | -1
CC(C)c1ccc(-c2nnn(CCC#N)n2)cc1 | -3 | 16 | -1 | 0 | · | ·
Cc1c(N=C/C=C/c2ccccc2)c(=O)n(-c2ccccc2)n1C | 1 | -6 | -9 | 2 | · | ·
O=C(c1cccc(Cl)c1)N1CCN(CCCc2ccccc2)CC1 | 4 | -19 | 0 | 0 | · | ·
COc1cccc(CNC(=O)CSc2nnc3c(n2)[nH]c2ccccc23)c1 | -2 | 10 | -1 | -1 | · | ·
CCN(CC)c1ccc2cc(-c3nc4ccccc4[nH]3)c(=O)oc2c1 | 1 | -6 | -25 | 8 | · | ·
COc1ccc2[nH]cc(CCNC(=O)C3CCCCC3)c2c1 | -1 | 7 | -145 | 52* | -2 | -7
CCn1nc(C)c(/C=N/NC(=O)c2ccoc2C)c1C | 1 | -6 | -53 | 18* | 6 | 12
Cc1ccc(C)c(OCCC(=O)OCC(=O)NCc2ccc(F)cc2)c1 | -3 | 14 | -12 | 0 | · | ·
O=C(O)c1nccnc1C(=O)NCCc1c[nH]c2ccccc12 | -3 | 18 | -5 | 16* | 0 | 12
CCOc1ccc(S(=O)(=O)NN)cc1 | -3 | 17 | -85 | 14* | -2 | 0
CN(Cc1ccc(Cl)c(Cl)c1)C(=O)CN1C(=O)NC2(CCCC2)C1=O | -2 | 10 | 11 | -3 | · | ·
Cc1ccc(Nc2nc(N)nc(CN3CCN(Cc4ccc5c(c4)OCO5)CC3)n2)cc1Cl | 1 | -6 | -18 | 18* | 0 | 5
Cc1ccc(C(=O)c2coc3c2C(=O)C(=O)c2ccccc2-3)cc1 | 13 | -73 | -33 | 19* | 7 | 7
CC(C)(C)NC(=O)NC(=O)COC(=O)COc1ccc2c(c1)CCC2 | 6 | -36 | -54 | 20* | 10 | 4
O=C(NCc1ccc(Cl)cc1)C1CCCN1C(=O)Nc1ccccc1 (stereo not drawn) | -2 | 11 | -37 | 13 | · | ·
O=c1[nH]c2ccccc2cc1-c1nnn(-c2ccc(F)cc2)n1 | 0 | -2 | -2 | 0 | · | ·
CCOc1ccc(NC(=O)CN(C)C(=O)c2cccnc2Sc2ccc(C)c(C)c2)cc1OCC | -1 | 4 | 18 | 5 | · | ·
CCOC(=O)CC(=O)N/N=C/c1c(N)n(C)c(=O)n(C)c1=O | -1 | 6 | -5 | 3 | · | ·
COc1ccc(NC(=S)NCCc2c[nH]c3ccc(OC)cc23)c(OC)c1 | 1 | -6 | -36 | 16* | 2 | 10
SMILES | MOR-DOR ag-1 | MOR-DOR inv ag | HTR5A inv ctr | HTR5A ag | MOR-DOR ag-2 | HTR5A ag confirm
CCOc1cc(N2CCOCC2)c(OCC)cc1NC(=O)c1cc(-c2ccco2)nc2ccccc12 | 15 | -87 | -24 | 24* | 96* | 8
Oc1c(Cl)cc(Cl)c2cccnc12 | 8 | -40 | 24 | -9 | · | ·
CC(OC(=O)c1ccco1)C(=O)Nc1ccc(C(F)(F)F)cc1 (stereo not drawn) | -1 | 5 | -49 | 20* | 3 | -4
COCCCNC(=O)/C=C/c1cccc(Cl)c1 | 0 | 0 | 3 | 0 | · | ·
CCn1c2ccccc2c2cc(NC(=O)CSc3nnc(-c4ccc(OC)cc4)n3N)ccc21 | 14 | -73 | -49 | 19* | 8 | 6
CN(CC(=O)Nc1cccc(F)c1)C(=O)C1(c2ccccc2)CC1 | -3 | 11 | -7 | 14* | 3 | -1
Cc1cc(=O)oc2cc(OC(C)C)ccc12 | -2 | 9 | -7 | 1 | · | ·
CC(C)c1nc(C(=O)N2CCCC(N3CCN(c4cccc(Cl)c4)CC3)C2)cs1 (stereo not drawn) | -3 | 15 | -6 | 2 | · | ·
CCn1nc(C(=O)N2CCc3ccccc32)c2ccccc2c1=O | 0 | 0 | -3 | 5 | · | ·
O=C1c2ccccc2C(=O)N1CC1c2ccccc2CCN1C(=O)C1CCCCC1 (stereo not drawn) | 3 | -20 | -4 | 1 | · | ·
Cc1cccc(C(=O)NNC(=O)c2ccccc2C)c1 | 2 | -14 | 15 | 2 | · | ·
CCC(C)NS(=O)(=O)c1ccc(OCC(=O)NCc2ccc(OC)cc2)cc1 (stereo not drawn) | -1 | 3 | -26 | -3 | · | ·
O=C(O)/C=C1\NC(=O)c2ccccc21 | -4 | 16 | 0 | 5 | · | ·
CCOC(=O)C(C)Oc1cccc2c(=O)n(CC(=O)Nc3ccc4c(c3)OCCO4)ccc12 (stereo not drawn) | -1 | 4 | 4 | 1 | · | ·
O=C(Nc1ccc(Nc2ccccc2)cc1)c1c(F)c(F)c(F)c(F)c1F | 5 | -24 | -7 | 16* | 11 | 4
COc1ccc(OC)c(NC(=O)COC(=O)c2cc3c(s2)CCC3)c1 | 0 | -1 | -21 | 15* | 2 | 0
O=C(NCc1ccc2c(c1)OCO2)c1cnc2n(c1=O)CCS2 | -1 | 5 | -53 | 19* | 0 | 0
COc1ccccc1NC(=S)N1C2CCC1CC(NC(=O)NC13CC4CC(CC(C4)C1)C3)C2 (stereo not drawn) | 1 | -3 | -36 | 16* | 0 | 3
Cc1nc(-c2ccc(C#N)cc2)cs1 | 1 | -4 | -13 | 15* | 13 | 4
O=C(CN1C(=O)COc2ccc(S(=O)(=O)N3CCOCC3)cc21)NCc1ccco1 | 0 | -2 | 21 | 3 | · | ·
O=C(NC(=S)NNC(=O)[C@H]1C[C@@H]1c1ccccc1)c1ccc(F)cc1 | -2 | 9 | -3 | 3 | · | ·
CCOC(=O)C1CCN(CC(O)COCc2ccccc2)CC1 (stereo not drawn) | 1 | -4 | 16 | -4 | · | ·
CC1CN(c2ccccc2)CCN1C(=O)c1cc(COc2c(F)cccc2F)on1 (stereo not drawn) | -2 | 9 | 4 | 14* | 0 | 87*
